From PubChem
JMJD2A Tudor inh: JMJD2A Tudor domain (human) inhibition; O75164; AlphaScreen JMJD2A-Tudor / H3K4me3 peptide binding; Potency, µM (highest dose often 114 µM), for inactives: at the highest dose activity change, negative = inhibition, usual class: inhibitors; 390,000 compounds, 4.4% hits; AID 504339; note: potency is the fitted concentration of half-maximal effect; % is set by controls: 0 for no effect and ±100 for the full control effect; nearly all actives have a fitted effect of over 50% in size
BAZ2B inh: inhibitors of human BAZ2B bromodomain. Q9UIF8. AlphaScreen BAZ2B-H3K14Ac peptide displacement. Potency, µM (series often up to 114 µM), for the others: at the highest dose activity change, negative = inhibition, actives largely listed as inhibitors. 360,000 compounds, 4.4% hits. AID 504333; note: potency is the fitted concentration of half-maximal effect; % is set by controls: 0 for no effect and ±100 for the full control effect; nearly all actives have a fitted effect of over 60% in size
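In this displacement format the biotinylated H3(5-23) peptide acetylated at Lys14 serves as ligand at 50 nM, with BAZ2B at 50 nM in PBS pH 7.4 containing 0.01% Tween-20. Donor and acceptor beads are 10 ug/mL final.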
HP1b binding inh: blocks HP1-beta chromodomain binding to methylated histone tails | AlphaScreen HP1-beta / biotin-H3K9me3 peptide binding | Potency, µM (highest dose often 114 µM), inactives show at the highest dose activity change, negative = inhibition, actives largely listed as inhibitors | 390,000 compounds, 0.56% hits | AID 540317; note: potency is the fitted concentration of half-maximal effect; nearly all actives have a fitted effect of over 70% in size
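Compound inhibition of the preformed complex between 50 nM HP1-beta and 50 nM biotinylated H3K9me3 peptide was read by AlphaScreen. Buffer was PBS pH 7.4 with 0.01% Tween-20. Incubations ran 30 min at room temperature, with 10 ug/mL donor/acceptor beads.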
PI5P4K alpha inh: PI5P4K alpha (human) kinase inhibition; 330,000 compounds, 1.2% hits; max response, %; PI5P4Kalpha enzyme, ADP-Glo luminescence, 60 min; active compounds read low; P48426; active = max response of -50% or lower; inconclusive = between -30% and -50%; inactive = -30% or higher; note: value at the top dose of about 77 µM; % is set by controls: 0 for no effect and ±100 for the full control effect
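Quantitative HTS of the MLSMR library against PI5P4Kalpha with substrate. ATP added last at 5 microM final; room temperature, 60 minutes. Remaining ATP depleted, ADP converted and read as luminescence.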
G9a inh: blocks human histone lysine methyltransferase G9a | G9a H3K9 monomethylation, AlphaScreen, 2 h | Potency, µM (highest dose often 102 µM), inactives show top-dose activity, negative = inhibition, hits mostly inhibitors | 350,000 compounds, 8.8% hits; note: potency is the fitted concentration of half-maximal effect; % is set by controls: 0 for no effect and ±100 for the full control effect; nearly all actives have a fitted effect of over 75% in size
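AlphaScreen detection with an anti-monomethyl H3K9 antibody quantified product after a 2 h room-temperature reaction containing 500 nM biotinylated H3K9 peptide, 20 µM SAM and 20 nM enzyme, which had been preincubated 15 min with compound.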
L3MBTL1 inh: L3MBTL1 (human) inhibition. Q9Y468. AlphaScreen L3MBTL1–H3K9me1 peptide binding. Potency, µM (series often up to 57.1 µM), for inactives: at the top dose activity, negative = inhibition, usual class: inhibitors. 230,000 compounds, 0.66% hits; note: potency is the fitted concentration of half-maximal effect; % is set by controls: 0 for no effect and ±100 for the full control effect; nearly all actives have a fitted effect of over 60% in size
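First, the protein-peptide complex forms for 30 min at room temperature (L3MBTL1 50 nM, biotinylated H3K9me1 peptide 75 nM). Next, compounds are pin-transferred and incubated 30 min. Finally, AlphaScreen beads are added and read after 30 min.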
* = called active by the depositor; u = inconclusive; x = no result shown; [ ] = dose if it differs, or a comment. A selection: hits, their analogues and other compounds. The true share with any hit is near 11%. Unless noted, calls come from the whole dose curve; as a rule, active = well fitted inhibition curve with a large enough effect; inconclusive = small, poorly fitted or top-dose-only effect; inactive = no such curve, though single readings can be large or run the other way.

SMILES	JMJD2A Tudor inh	BAZ2B inh	HP1b binding inh	PI5P4K alpha inh	G9a inh	L3MBTL1 inh
CCCN1CCc2c(sc(NC(=O)CCS(=O)(=O)c3ccccc3)c2C(N)=O)C1	-10.4%	-17.2%	-5.8%	4.2	u	x
CCC(C)(C)NC(=O)CCn1c(-c2ccccc2)cc(C(C)=O)c1C	-16.6%	50.1µM*	6.4%	6.4	-22.2%	x
O=C(CN1CCN(c2ccccc2F)CC1)c1ccc2cc[nH]c2c1	-31.2%	4.3%	31.8%	-14.8	25.1µM*	0.0%
CCNc1ncc2nc(-c3ccccc3)c(=O)n(CCOC)c2n1	x	x	x	x	1.4%[0.501 µM]	x
S=c1[nH]c2cc(-c3ccccc3)ccc2o1	-19.9%	u	14.4%[57 µM]	u	10µM*	x
CC(=O)/C(=N/Nc1ccccc1Cl)Sc1nnc(C(O)c2ccccc2)n1-c1ccccc1 (stereo not drawn)	u	-2.6%	21.3%	-2.0	10µM*	-7.3%
O=C1C(=C(O)c2ccccc2)C(=O)c2ccccc21	89.1µM*	-5.5%	-1.0%	x	u	19.9%
O=C(Nc1ccc(F)cc1)c1nc[nH]c1C(=O)O	10µM*	4.47µM*	95.6%	u	-3.8%[2.33 µM]	x
CC(NS(=O)(=O)c1ccc2c(c1)CCN2C(=O)CCCC(=O)O)c1ccccc1 (stereo not drawn)	3.7%	x	38.7%	x	-1.5%[59 µM]	x
CCC(Oc1ccccc1)C(=O)Nc1cc(-c2ccccc2F)nn1-c1ccccc1 (stereo not drawn)	-7.1%	16.4%	13.5%[57 µM]	x	0.5%[59 µM]	x
COc1ccccc1N1CCN(C(=O)c2ccc3c(c2)N(Cc2cc(C)ccc2C)C(=O)c2ccccc2S3(=O)=O)CC1	-27.9%	u	12.3%	x	-39.5%[59 µM]	x
OCCN1CCN(c2cc(-c3ccccc3)c3ccccc3n2)CC1	0.794µM*	39.8µM*	u	-4.5	u	-8.6%
COc1cccc(CN2CCN(Cc3cc(OC)c(OC)c(OC)c3)CC2)c1OC	7.94µM*	56.2µM*	u	9.0	2.82µM*	-2.4%
Cc1ccc(CNC(=O)CS(=O)(=O)c2cccc3nsnc23)cc1	-8.7%	11.6%	25.6%[57 µM]	x	8.3%[59 µM]	x
CCCS(=O)(=O)c1nc(S(=O)(=O)c2ccc(C)cc2)c(N(C)Cc2ccccc2)s1	0.0%	-2.6%	32.7%	x	-34.2%[59 µM]	x
Cc1ccc(-n2c(=O)c3c(c4cc(C)ccc4n3C)n(Cc3ccc(F)cc3)c2=O)cc1	-19.8%	34.7%	28.4%	x	25.5%[59 µM]	x
COc1ccccc1C(=O)Nc1ccnn1C1CCN(CCC(C)c2ccc(C)o2)CC1 (stereo not drawn)	-34.4%	-27.9%	-17.9%	1.4	7.08µM*	x
O=C(O)Cn1cc(/C=c2/sc3nc4ccccc4n3c2=O)c2ccccc21	56.2µM*	u	u	u	50.1µM*	x
CCOC(=O)c1cccc(NC(=O)c2cc3cc4ccc(C)cc4nc3s2)c1	u	-12.4%	-13.4%	x	12.6µM*	x
O=C(Nc1ccccc1Oc1ccccc1)c1cc([N+](=O)[O-])ccc1Cl	u	u	-20.0%	11.3	u	-8.5%
O=C(NNc1nc2cc3c(cc2s1)OCCO3)c1ccccc1	-31.7%	-31.9%	21.7%	8.2	39.8µM*	-20.9%
COc1ccc(N2CCN(C(=O)c3cn(C4CCCCC4)c(=O)c4c3c3ccccc3n4C)CC2)cc1	u	7.08µM*	u	x	10µM*	x
Cc1ccc(Cl)cc1N1CCN(C(=S)NCc2ccco2)CC1	-19.0%	u	-9.2%	7.3	u	-3.3%[2.29 µM]
Cc1ccc(CNC(=O)C(=O)Nc2c3c(nn2-c2ccc(F)cc2)CSC3)cc1	-1.0%	-1.0%	35.2%	x	15.5%[59 µM]	x
CCN1CCN(CCCNC(=O)c2ccc3c(c2)NC(=O)/C(=C\c2cccc(C)c2)S3)CC1	u	u	15.1%	-26.6	35.5µM*	x
SMILES	JMJD2A Tudor inh	BAZ2B inh	HP1b binding inh	PI5P4K alpha inh	G9a inh	L3MBTL1 inh
CC(=O)NS(=O)(=O)c1ccc(NC(=S)NC(=O)C2CCC2)cc1	-6.9%	-5.0%	27.0%	-5.9	u	x
CCOC(=O)c1cc(-c2ccc(C)cc2)n(CCC(=O)N2CCN(c3ccccn3)CC2)c1C	35.5µM*	44.7µM*	u	-5.2	28.2µM*	-17.1%
COC(=O)c1ccccc1NC(=S)NC(NC(=O)c1ccco1)C(Cl)(Cl)Cl (stereo not drawn)	-32.1%	-2.9%	-5.1%	x	2.24µM*	-4.3%
CCCCNc1nc2sc3c(c2c(=O)n1-c1cccc(Cl)c1)CCN(C)C3	-18.7%	-15.8%	-2.7%	4.7	u	-25.5%
CCSc1nnc2n1C(C)(C)Cc1ccccc1-2	-3.5%	-6.8%	36.9%	3.0	-45.2%[59 µM]	x
CCn1cc(S(=O)(=O)c2ccccc2)c(=O)c2cc(F)c(N3CCN(c4ccccc4)CC3)cc21	-29.0%	-8.7%	34.6%	x	-22.9%[59 µM]	x
O=C(Cn1cnc([N+](=O)[O-])n1)N/N=C/c1ccccc1O	u	14.1µM*	49.6%	2.8	95.2%[59 µM]	u
O=C1CCc2cc(S(=O)(=O)Nc3ccc(Cl)c(Cl)c3)ccc2N1	-12.8%	x	x	x	x	x
Cc1ccc[n+](CC(=O)c2ccc(Br)cc2)c1	-11.8%	4.8%	38.0%	3.6	-3.6%[59 µM]	1.9%
COc1ccc([C@H]2[C@H](C(=O)OC(C)(C)C)N3N=Cc4ccccc4C3C23C(=O)c2ccccc2C3=O)c(OC)c1 (stereo partly drawn)	u	u	-16.0%	1.6	u	-10.9%
COc1ccc(C2C=C3CNS(=O)(=O)C3CC2OC(=O)c2cccs2)cc1 (stereo not drawn)	-30.3%	x	21.8%	x	x	x
CCN(CC)C(=O)CSc1nnc2cc(C)c3ccccc3n12	2.1%	-7.3%	39.3%	8.9	u	x
Cc1cccc(Nc2ccccc2)c1	8.6%	2.7%	59.1%	2.7	-9.3%[12.7 µM]	2.7%
CCOC(=O)Cn1c(=O)n(-c2ccccc2OC)c2nc(-c3ccccc3)nc(C(N)=O)c21	-22.7%	-23.0%	16.5%[57 µM]	x	2.2%[59 µM]	x
CC(C)[C@H](NC(=O)c1ccccc1)C(=O)OCc1nnc(-c2ccccc2)o1	22.4µM*	x	u	u	-49.2%	x
CCC1=C/C(=C/c2sc3ccccc3[n+]2CC)CC(C)(C)C1	12.6µM*	44.7µM*	-0.9%	u	5.01µM*	x
O=C1NC(C(=O)O)=CC(c2ccc([N+](=O)[O-])cc2)N1 (stereo not drawn)	17.8µM*	u	11.1%[57 µM]	-21.7	8.91µM*	-16.4%
O=c1c2cc(Br)ccc2[nH]c(=S)n1Cc1ccccc1	-5.6%	11.4%	48.4%	0.1	24.6%	x
COc1cccc(/C=C/C(=C2\C(=O)N(c3ccccc3)N=C2C)c2ccc(Br)cc2)c1OC	u	x	39.8µM*	7.9	x	x
Cc1ccc(C2(C)NC(=O)N(CC(=O)Nc3ccccc3N3CCCC3)C2=O)cc1 (stereo not drawn)	u	50.1µM*	-21.3%	-3.0	39.8µM*	2.82µM*
Cn1c(=O)[nH]c(=O)c2c1nc(SCCC(=O)O)n2Cc1cccc(Br)c1	-20.5%	-13.0%	66.1%	-14.5	35.5µM*	-0.5%
